Test results published in PubChem BioAssay (NCATS).
Records with an inconclusive call do not appear. Active and inactive are the calls of the source. Calls follow the shape of the dose curve; as a rule, active = well fitted inhibition curve with a large enough effect; inconclusive = small, poorly fitted or top-dose-only effect; inactive = no such curve, though single readings can be large or run the other way.

assay: Primary qHTS for small molecule stabilizers of the endoplasmic reticulum resident proteome: Secreted ER Calcium Modulated Protein (SERCaMP) assay (AID 1508630); details: SH-SY5Y GLuc-SERCaMP (Gaussia luciferase released on ER calcium loss) secretion, thapsigargin, luminescence; series mostly up to 38.4 µM; activity change, negative = inhibition: at the top concentration
Method in brief: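 GLuc-SERCaMP-expressing SH-SY5Y cells, pretreated 16 h with compound, are challenged with thapsigargin to empty ER calcium stores; after 4 h, coelenterazine is added directly to the medium and luminescence is imaged.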
% is scaled to controls: 0 for no effect and ±100 for the full control effect.

Row | SMILES | activity change, negative = inhibition
1 | C[C@@H](C1[C@@H](O)CC2C3C=CC4C[C@@H](O)CC[C@]4(C)[C@H]3CC[C@@]21C)[C@@H]1CCCCN1 (stereo not given in full) | -29.1% (inactive)
2 | Cc1cc(O)c2c(c1O)C(=O)C(O)=C(O)C2=O | -18% (inactive)
3 | CC(=O)C1(C)CC2(CC(C)(C)OC2=O)C(=O)O1 (stereo not given) | -23% (inactive)
4 | O=C(O)c1ccccc1-c1oc2cc(O)ccc2c(=O)c1Oc1ccccc1 | 11% (inactive)
5 | O=C(O)C1Cc2c([nH]c3ccccc23)C(c2coc3ccccc3c2=O)N1 (stereo not given) | 4.26% (inactive)
6 | CC1=CC2C(=O)c3cccc(O)c3C(=O)C2C(O)=C1 (stereo not given) | 1.86% (inactive)
7 | COc1cc2c(cc1OC)C(C(=O)c1ccc(OC)c(OC)c1O)=NCC2 | 9.09% (inactive)
8 | COc1ccc(C(=O)N(O)c2ccccc2)cc1 | -1.43% (inactive)
9 | COc1cc(CCNC(C)=O)c(C(=O)/C=C/c2cccc(OC)c2OC)cc1OC | -19.6% (inactive)
10 | CC1(C)CCC[C@@]2(C)C1CC[C@@](C)(O)[C@@H]2CC[C@@](C)(O)C1CO1 (stereo not given in full) | -16.2% (inactive)
11 | COc1ccc2c(c1OC)C(=O)N1c3ccccc3C(=O)OC21 (stereo not given) | -12.1% (inactive)
12 | O=C(O)C[C@@H]1NC(=O)[C@H](Cc2ccccc2)NC1=O | 5.11% (inactive)
13 | C=C(C(=O)O)[C@@H]1CC[C@@]2(C)CCC[C@](C)(O)[C@@H]2C1 | 12.8% (inactive)
14 | Cc1cn2c(=O)c3ccccc3nc2n2c(=O)c3ccccc3nc12 | 4.99% (inactive)
15 | COc1ccccc1C1OC(=O)CC1C(=O)OC[C@@H]1CCCN2CCCCC12 (stereo not given in full) | 4.32% (inactive)
16 | O=C(O)c1ccc(-c2ccc3cc(C45CC6CC(CC(C6)C4)C5)c(O)cc3c2)cc1 | -16% (inactive)
17 | CC1=CC(=O)CC(C)(C)C1(O)/C=C/C(C)=C/C(=O)O (stereo not given) | 0.818% (inactive)
18 | C[C@@H]1Oc2ccccc2C=C1/C=C/C(=O)O | -12.7% (inactive)
19 | COC(=O)[C@H]1Cc2c([nH]c3ccccc23)CN1C(=O)COc1ccc2c(C)cc(=O)oc2c1 | 26.7% (inactive)
20 | Cc1cn(C2OC[C@@H](O)[C@@H]2CO)c(=O)[nH]c1=O (stereo not given in full) | -0.822% (inactive)

Row | SMILES | activity change, negative = inhibition
21 | CC1=CC[C@@]2(CO)COC(c3ccccc3O)C1C2 (stereo not given in full) | 16.1% (inactive)
22 | C[C@]12CCC(=O)C=C1CCC1C3CC[C@](O)(C(=O)CO)[C@@]3(C)CC3OC312 (stereo not given in full) | -32.8% (inactive)
23 | CC(=O)O[C@@H]1CC2C(C)(C)C(=O)C=C[C@]2(C)C2CC[C@]3(C)C(=CC[C@H]3C3CO[C@@H](C(C)(C)O)[C@H](O)C3)[C@@]21C (stereo not given in full) | 17.2% (inactive)
24 | C=C(C)C(=O)OC[C@@H]1CCC[N@+]2(C)CCCCC12 (stereo not given in full) | -22.8% (inactive)
25 | CN(C)CCc1cc2c(c3c1ccc1ccccc13)OCO2 | 15% (inactive)
26 | CCCCN(CC)CCOc1cccc2ccccc12 | 242% (inactive)
27 | COc1cc2c(cc1OC)C(/C=C/c1ccc(OC)c(OC)c1OC)=NCC2 | 156% (inactive)
28 | C=C1C[C@]23CC[C@H]4C(CO)(CO)C[C@@H](O)C[C@@]4(C)[C@@H]2CC[C@H]1C3 | -0.832% (inactive)
29 | CC1=CC(=O)OC1Cc1ccc2ccccc2n1 (stereo not given) | 1.73% (inactive)
30 | O=C1Nc2ccccc2C(=O)N2CCC[C@@H]12 | -0.369% (inactive)
31 | CC(=O)[C@@]1(O)[C@H](O)CC2C3CCC4CC(O)CC[C@]4(C)C3CC[C@@]21C (stereo not given in full) | -2.54% (inactive)
32 | C=CC(C1=CC(=O)C=CC1=O)c1ccc(O)cc1 (stereo not given) | -5.78% (inactive)
33 | O=c1[nH]c(-c2ccccc2O)nc2ccccc12 | 2.27% (inactive)
34 | COc1cc(=O)n(C)c2c(OCC3OC(C)(C)OC3(C)C)cccc12 (stereo not given) | -6.1% (inactive)
35 | CC1(O)/C=C\C=C(\CO)C2CC(C)(C)C2(O)CC1 (stereo not given) | -28.2% (inactive)
36 | O=c1ccc2ccc(O[C@@H]3O[C@H](CO)[C@@H](O)[C@H](O)[C@H]3O)c(O)c2o1 | -7.86% (inactive)
37 | CC1=C2C(=CO[C@H](C)[C@H]2C)C(=O)C(C(=O)O)=C1O | -3.77% (inactive)
38 | COc1ccc([C@H]2c3cc(OC)c(OC)cc3C[C@@H](C)[C@@H]2C)cc1OC | -0.607% (inactive)
39 | C[C@H]1OC(=O)CC[C@@H]2[C@]1(C)CCC1[C@@]2(C)CC[C@@]2(C)C3CC(C)(C)CC[C@]3(CO)CC[C@]12C (stereo not given in full) | -10.2% (inactive)
40 | COc1cccc(C(=O)CC2c3c(c(Br)c4c(c3OC)OCO4)CCN2C)c1 (stereo not given) | -10.9% (inactive)
